# Experimental data: paper PMC5540273 (PLoS ONE, 2017)
# What was measured:
# Conditions in all cases: concentration: 1 μM, replicates: in singlicate; n = 1
# NEK11 = tested on: NEK11
# NEK1 = tested on: NEK1
# NEK2 = tested on: NEK2
# NEK3 = tested on: NEK3
# NEK4 = tested on: NEK4
# NEK5 = tested on: NEK5
# NEK6 = tested on: NEK6
# NEK7 = tested on: NEK7
# NEK9 = tested on: NEK9
# NIK = tested on: T1, NIK
# T1 construct: gene MAP3K14
# NIM1 = tested on: T2, NIM1
# T2 construct: gene MGC42105
# NLK = tested on: NLK
# OSR1 = tested on: T3, OSR1
# T3 construct: gene OXSR1
# PAK1 = tested on: PAK1
# PAK2 = tested on: PAK2
# PAK3 = tested on: PAK3
# PAK4 = tested on: PAK4
# PAK6 = tested on: PAK6
# PAK7 = tested on: PAK7
# PCTK1 = tested on: T4, PCTK1
# T4 construct: gene CDK16
# 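Also: KINOMEscan kinase panel screen.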
Structure (SMILES),%Inh (NEK11) [%],%Inh (NEK1) [%],%Inh (NEK2) [%],%Inh (NEK3) [%],%Inh (NEK4) [%],%Inh (NEK5) [%],%Inh (NEK6) [%],%Inh (NEK7) [%],%Inh (NEK9) [%],%Inh (NIK) [%],%Inh (NIM1) [%],%Inh (NLK) [%],%Inh (OSR1) [%],%Inh (PAK1) [%],%Inh (PAK2) [%],%Inh (PAK3) [%],%Inh (PAK4) [%],%Inh (PAK6) [%],%Inh (PAK7) [%],%Inh (PCTK1) [%]
CC(C)c1nc(-c2cccc(NS(=O)(=O)c3c(F)cccc3F)c2F)c(-c2ccnc(Nc3ccc(N4CCOCC4)nc3)n2)s1 [GSK2008607],98.6,82,99.1,1,51,26,99.1,92.9,93.6,0,1,97.5,0,27,18,93.3,0,9,20,99.5
CN(C)Cc1ccc(-c2ccc3c(Nc4ccc(Oc5ccccn5)cc4)ccnc3c2)o1 [GW567148],8,0,0,0,21,0,0,0,0,12,23,0,15,0,0,22,0,0,0,3
COc1cccc(C2=C(Nc3ccc(Cl)c(C(=O)O)c3)C(=O)NC2=O)c1 [SB-390769],27,0,0,7,38,3,0,0,0,21,100,22,100,30,28,0,0,6,1,0
Nc1ncc(-c2cccnc2)c2scc(-c3ccc4c(c3)CCN4C(=O)Cc3ccccc3)c12 [GSK683281],44,0,70,1,17,22,8,19,28,4,11,47,19,18,19,62,18,0,7,1
O=c1[nH]cc(-c2ccc(N3CCOCC3)cc2)c2sc(-c3cn[nH]c3)cc12 [GSK2276055],0,19,19,16,0,0,0,39,53,17,30,0,1,8,26,0,0,17,31,4
COc1ccc(CNC(=O)NC2CCN(c3ccnc(Nc4ccc(F)cc4)n3)CC2)cc1 [GSK1379788],2,0,0,12,0,13,0,0,0,12,8,0,0,0,0,6,0,0,2,0
O=C(Nc1cccc(-c2nn3ccccc3c2-c2ccnc(Nc3cccc(C(F)(F)F)c3)n2)c1)c1c(F)cccc1F [GSK292658],0,0,8,0,0,0,0,4,16,0,2,33,19,9,6,21,0,0,0,2
c1ccc(-c2n[nH]cc2Nc2ccnc3ccccc23)nc1 [GW694077],0,7,99.1,3,0,6,0,0,41,19,25,53,7,6,50,1,20,0,2,4
O=C(Nc1cccc(-c2nn3ncccc3c2-c2ccnc(Nc3ccccc3)n2)c1)c1c(F)cccc1F [GSK198271],0,3,21,11,4,0,0,0,8,0,4,95.1,16,24,16,31,0,1,0,10
COc1cccc(-c2ccc3c(NC(=O)C4CC4)n[nH]c3n2)c1 [SB-710903],36,0,0,18,0,6,0,0,0,0,46,49,13,0,0,1,0,0,8,10
CC(C)(C)c1ccc2nccc(Nc3cccc(O)c3)c2c1 [GW856795],22,0,11,13,0,0,0,0,0,9,30,0,0,0,0,0,23,0,2,0
COc1ccc(-c2coc3ccc(-c4nnc(SCc5ccc(OC)c(C(F)(F)F)c5)o4)cc23)cc1,0,0,8,0,2,0,13,0,0,1,0,10,3,0,3,22,1,17,3,0
Cn1cc(-c2ccc3c(c2)CCN3C(=O)Cc2cccc(F)c2)c2c(N)ncnc21 [GSK2603358],8,31,73,11,22,28,0,0,0,23,24,0,37,0,0,31,0,0,0,4
O=C(O)C(F)(F)F.O=C(O)C(F)(F)F.O=c1[nH]ccc2nc(N[C@@H]3CCCNC3)nc(Nc3ccc(S(=O)(=O)N4CCOCC4)cc3)c12 [GSK2177277],0,62,80,89,96.1,51,46,35,14,87,95.7,0,92.1,99.9,99.3,100,99.6,97.9,99.9,99.9
C[C@@H](Oc1cc(-n2cnc3cc(-c4ccnc(NCCS(C)(=O)=O)c4)ccc32)sc1C(N)=O)c1ccccc1Cl [GSK907232],0,72,98.8,3,0,89,4,12,74,0,69,14,20,6,32,26,0,0,0,7
CSc1cccc2c(-c3ccncn3)c(-c3ccc(F)cc3)nn12 [GW514786],0,0,0,0,15,7,0,0,1,14,19,70,8,11,25,19,0,3,0,2
Cc1ccc(S(=O)(=O)Nc2ccc(Nc3nccc(Nc4cccc5[nH]ncc45)n3)cc2)cc1 [GSK581271],27,0,4,0,20,5,0,0,11,0,26,56,13,14,12,35,0,18,0,2

Structure (SMILES),%Inh (NEK11) [%],%Inh (NEK1) [%],%Inh (NEK2) [%],%Inh (NEK3) [%],%Inh (NEK4) [%],%Inh (NEK5) [%],%Inh (NEK6) [%],%Inh (NEK7) [%],%Inh (NEK9) [%],%Inh (NIK) [%],%Inh (NIM1) [%],%Inh (NLK) [%],%Inh (OSR1) [%],%Inh (PAK1) [%],%Inh (PAK2) [%],%Inh (PAK3) [%],%Inh (PAK4) [%],%Inh (PAK6) [%],%Inh (PAK7) [%],%Inh (PCTK1) [%]
NCCCC(NC(=O)c1cc(Br)c(-c2ccnc3[nH]ccc23)s1)c1ccccc1.O=C(O)C(F)(F)F.O=C(O)C(F)(F)F (centres unmarked) [GSK1287544],0,74,9,0,9,88,16,0,17,16,15,0,57,2,41,67,2,56,29,10
Cl.Cl.NCC(NC(=O)c1cc(-c2ccccc2)c(-c2ccnc3[nH]ccc23)s1)c1ccccc1 (centres unmarked) [GSK1321561],6,0,8,0,0,6,0,0,13,17,50,55,15,4,0,30,0,12,44,7
COc1cccc(NC(=O)NC2CCN(c3ccnc(Nc4cc(OC)c(OC)c(OC)c4)n3)C2)c1 (centres unmarked) [GSK1379763],0,65,21,33,5,100,16,52,40,6,15,63,0,0,0,0,0,16,0,6
Cl.c1ccc(-c2ccc3c(Nc4ccc5[nH]ccc5c4)ccnc3c2)nc1 [GW440138],0,0,0,9,0,0,0,0,0,24,29,36,4,0,0,0,0,0,0,0
CNC(=O)c1ccccc1Nc1nc(Nc2ccc(N3CCOCC3)cc2)ncc1Cl.Cl [GSK1576028],85,86,89,93.3,65,100,98.6,98,97.7,36,41,26,35,71,61,100,78,66,83,11
COC(=O)Nc1nc2cc(Oc3ccc(NC(=O)Nc4cc(C(F)(F)F)ccc4F)cn3)ccc2[nH]1.Cl.Cl [GW681170],34,0,0,0,0,0,0,0,35,26,27,30,0,0,0,9,0,0,0,0
Cc1ccc(C)c(NC(=O)NC2CCN(c3ccnc(Nc4ccc(F)cc4)n3)C2)c1 (centres unmarked) [GSK1379720],15,0,0,8,27,4,0,0,0,22,43,4,0,4,2,14,0,0,0,0
O=C(Nc1cccc(Oc2ccc3nc(NC(=O)C4CC4)cn3n2)c1)c1ccccc1C(F)(F)F,0,9,12,26,0,9,0,0,0,0,0,37,0,8,6,4,0,9,0,0
COc1ccc(Nc2nccc(N3CCC(NC(=O)Nc4cccc(OC)c4)C3)n2)cc1 (centres unmarked) [GSK1379742],0,0,17,0,0,3,0,0,2,7,22,0,0,44,27,0,0,0,0,4
COCCOCCOc1cc2ncc3c4ccc(C#N)cc4[nH]c3c2cc1OC,0,0,53,33,0,0,0,15,7,65,48,19,0,18,22,21,19,10,1,0
COc1cc(Nc2nccc(-c3c(-c4cccc(NC(=O)c5c(F)cccc5F)c4)nn4ccccc34)n2)cc(OC)c1OC [GSK323521],0,8,78,0,34,22,25,33,48,19,39,0,4,11,5,44,9,7,6,3
c1ccc(Oc2ccc(Nc3ccnc4cc(-c5ccc(CNCCN6CCOCC6)o5)ccc34)cc2)nc1 [GW567145],45,0,0,0,0,0,0,0,13,28,20,12,2,0,0,3,0,0,0,0
c1ccc(-c2cnc3nccnn23)cc1 [AH20685],0,0,0,0,16,0,0,0,0,0,0,0,0,13,20,2,0,0,0,7
CCS(=O)(=O)c1ccc(OC)c(Nc2nccc(-c3c(-c4cccc(NC(=O)c5c(F)cccc5F)c4)nn4ncccc34)n2)c1 [GSK326180],0,0,4,14,6,15,0,0,10,6,7,48,9,0,0,14,0,11,3,2
Cl.Cl.NCC(C(=O)Nc1cc(Br)c(-c2ccnc3[nH]ccc23)s1)c1ccccc1 (centres unmarked) [GSK1269851],0,0,15,18,15,0,0,10,9,8,11,0,36,17,32,27,0,0,51,11
O=C(Nc1cccc(-c2nn3ccccc3c2-c2ccnc(Nc3cccc(F)c3)n2)c1)c1c(F)ccc(F)c1Cl [GSK357952],6,0,20,0,6,0,0,6,19,36,7,46,2,0,2,16,0,0,15,0
COc1cc(Nc2nccc(-c3c(-c4cccc(NC(=O)c5c(F)cccc5F)c4)nn4ncccc34)n2)cc(OC)c1OC [GSK327238],0,0,92.7,0,12,58,17,18,41,13,0,82,19,70,9,36,0,11,41,11
